Our source for the outcome and Potency values is PubChem BioAssay (NCATS).

Records with an inconclusive call do not appear. Entries that show only a call come without a potency. Calls of active or inactive are those of the source. Unless noted, calls come from the whole dose curve; as a rule, active = well fitted curve in the direction sought with a large enough effect; inconclusive = small, poorly fitted or top-dose-only effect, or effect the other way, or another doubt; inactive = no such curve, though single readings can be large or run the other way.

The nature of one assay: qHTS Assay for Identification of Small Molecule Agonists for NFkB Signaling Pathway. (AID 624478).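 Note: compounds tested together with TNF alpha at its EC50 of 10 pM.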 The conditions noted are these: NFkB pathway reporter cell assay, agonist mode, cells co-stimulated with 10 pM TNF alpha; series mostly up to 46.1 µM. In outline: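 Activators were sought in reporter cells stimulated at the TNF alpha EC50 (10 pM final). Compound and cytokine were co-incubated 5 hours at 37 C before beta-lactamase substrate detection by dual-emission fluorescence.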
Turning to `C[C@@H]1C[C@H]2[C@@H]3CCC4=CC(=O)C=C[C@]4(C)C3(F)[C@@H](O)C[C@]2(C)[C@@]1(O)C(=O)CO` (stereo partly drawn), the compound was classed as inactive.

On to `COc1ccccc1[C@H](c1cccc2ccccc12)[C@@](C)(C#N)C(=O)N1CCC(c2cccc(C(F)(F)F)c2)CC1`, for which the result was inactive.

As to `COc1ccc2c3n(c(=NC(=O)c4cccnc4)nc2c1OC)CCN3`, the outcome was inactive.

Turning to `Cc1csc(NC(=O)c2sc3nc4c(c(C(F)(F)F)c3c2N)CCC4)n1`, the result was inactive.

For `CNC(=O)c1ccccc1Sc1ccc2c(/C=C/c3ccccn3)n[nH]c2c1`, the compound was called inactive.

As for `CC(C)(N)C(=O)N[C@H](COCc1ccccc1)C(=O)N1CCC2(CC1)CN(S(C)(=O)=O)c1ccccc12`, the call was inactive.

In the case of `CC(C)OC(=O)C1=CN(C(=O)c2ccc(F)c(F)c2)CC(C)(C)c2c1[nH]c1ccccc21`, the outcome was inactive.

For the compound `CC(c1cc2ccccc2s1)N(O)C(N)=O` (stereo not drawn), the outcome was inactive.

`NC(=O)c1ccc(-c2nc(-c3ccc4c(c3)OCO4)c(-c3ccccn3)[nH]2)cc1`: the compound was classed as inactive.

Regarding `O=C1[C@H](Cc2ccc(O)cc2)N2C(=O)CCN(C(=O)NCc3ccccc3)[C@H]2CN1Cc1cccc2ccccc12`, the call was inactive.

On to `CO[C@@H]1[C@H](N(C)C(=O)c2ccccc2)C[C@H]2O[C@]1(C)n1c3ccccc3c3c4c(c5c6ccccc6n2c5c31)C(=O)NC4`, for which the compound was classed as inactive.

In the case of `CC1(C)SCCN(S(=O)(=O)c2ccc(OCC#CCO)cc2)[C@@H]1C(=O)NO`, the result was inactive.

For `CC[C@@H](C)[C@H](NC(=O)[C@H](CC1CCCCC1)NC(=O)c1ccno1)C(=O)N1CCC2(CCc3ccccc32)CC1`, the call was inactive.

On to `Nc1ncnc2nc(-c3ccc(N4CCOCC4)nc3)cc(-c3cccc(Br)c3)c12`, for which the result was inactive.

In the case of `O=C(O)[C@@H](c1ccc(OCc2ccc3ccccc3n2)cc1)C1CCCC1`, the compound was classed as inactive.

With `Cc1cc(Nc2nc(N[C@@H](C)c3ncc(F)cn3)ncc2Cl)n[nH]1`, the compound was called inactive.

For `CCOC(=O)C1=C[C@@]2(CC)CCCN3CCc4c(n1c1ccccc41)[C@H]32`, the outcome was inactive.

With `CCN(CC)CCCC(C)Nc1nc(C)cc(Nc2ccc3nc(C)cc(N)c3c2)n1` (stereo not drawn), the compound was called inactive.

Regarding `CCCc1nn(C)c2c(=O)[nH]c(-c3cc(S(=O)(=O)N4CCN(C)CC4)ccc3OCC)nc12`, the compound was classed as inactive.

On to `CN[C@@H](C)C(=O)N[C@H]1CCCC[C@H]2CC[C@@H](C(=O)N[C@@H](c3ccccc3)c3cn(CCCCc4ccc(CCCCn5cc([C@@H](NC(=O)[C@@H]6CC[C@@H]7CCCC[C@H](NC(=O)[C@H](C)NC)C(=O)N76)c6ccccc6)nn5)cc4)nn3)N2C1=O`, for which the outcome was inactive.

With `O=c1[nH]c(-c2ccc(C(F)(F)F)cc2)nc2c1CSCC2`, the compound was called inactive.

As for `Fc1ccc(Cl)cc1-c1nc(Nc2ccncc2)c2nccnc2n1`, the compound was classed as inactive.

Another assay in a line: qHTS Assay for Identification of Small Molecule Antagonists for NFkB Signaling Pathway. (AID 624479; calls by dose curve). Conditions: NFkB pathway reporter cell assay, antagonist mode; series mostly up to 38.3 µM.
As to `C[C@@H]1C[C@H]2[C@@H]3CCC4=CC(=O)C=C[C@]4(C)C3(F)[C@@H](O)C[C@]2(C)[C@@]1(O)C(=O)CO` (stereo partly drawn), the Potency entry was “inactive”.

For the compound `COc1ccccc1[C@H](c1cccc2ccccc12)[C@@](C)(C#N)C(=O)N1CCC(c2cccc(C(F)(F)F)c2)CC1`, the Potency result is “inactive”.

Turning to `COc1ccc2c3n(c(=NC(=O)c4cccnc4)nc2c1OC)CCN3`, the Potency entry was “inactive”.

Consider `Cc1csc(NC(=O)c2sc3nc4c(c(C(F)(F)F)c3c2N)CCC4)n1`, for which the Potency entry was “inactive”.

With `CNC(=O)c1ccccc1Sc1ccc2c(/C=C/c3ccccn3)n[nH]c2c1`, the Potency entry was “inactive”.

`CC(C)(N)C(=O)N[C@H](COCc1ccccc1)C(=O)N1CCC2(CC1)CN(S(C)(=O)=O)c1ccccc12`: the Potency entry was “inactive”.

As to `CC(C)OC(=O)C1=CN(C(=O)c2ccc(F)c(F)c2)CC(C)(C)c2c1[nH]c1ccccc21`, the Potency entry is “inactive”.

For the compound `CC(c1cc2ccccc2s1)N(O)C(N)=O` (stereo not drawn), the Potency result is “inactive”.

As for `NC(=O)c1ccc(-c2nc(-c3ccc4c(c3)OCO4)c(-c3ccccn3)[nH]2)cc1`, the Potency result is “inactive”.

As for `O=C1[C@H](Cc2ccc(O)cc2)N2C(=O)CCN(C(=O)NCc3ccccc3)[C@H]2CN1Cc1cccc2ccccc12`, the Potency result is “inactive”.

On to `CO[C@@H]1[C@H](N(C)C(=O)c2ccccc2)C[C@H]2O[C@]1(C)n1c3ccccc3c3c4c(c5c6ccccc6n2c5c31)C(=O)NC4`, for which the Potency entry was “inactive”.

Regarding `CC1(C)SCCN(S(=O)(=O)c2ccc(OCC#CCO)cc2)[C@@H]1C(=O)NO`, the Potency result is “inactive”.

`CC[C@@H](C)[C@H](NC(=O)[C@H](CC1CCCCC1)NC(=O)c1ccno1)C(=O)N1CCC2(CCc3ccccc32)CC1`: the Potency entry was “inactive”.

As for `O=C(O)[C@@H](c1ccc(OCc2ccc3ccccc3n2)cc1)C1CCCC1`, the Potency entry was “inactive”.

For the compound `Cc1cc(Nc2nc(N[C@@H](C)c3ncc(F)cn3)ncc2Cl)n[nH]1`, the Potency entry was “inactive”.

Turning to `CCOC(=O)C1=C[C@@]2(CC)CCCN3CCc4c(n1c1ccccc41)[C@H]32`, the Potency entry is “inactive”.

Consider `CCN(CC)CCCC(C)Nc1nc(C)cc(Nc2ccc3nc(C)cc(N)c3c2)n1` (stereo not drawn), for which the Potency result is “inactive”.

`CCCc1nn(C)c2c(=O)[nH]c(-c3cc(S(=O)(=O)N4CCN(C)CC4)ccc3OCC)nc12`: the Potency entry is “inactive”.

On to `CN[C@@H](C)C(=O)N[C@H]1CCCC[C@H]2CC[C@@H](C(=O)N[C@@H](c3ccccc3)c3cn(CCCCc4ccc(CCCCn5cc([C@@H](NC(=O)[C@@H]6CC[C@@H]7CCCC[C@H](NC(=O)[C@H](C)NC)C(=O)N76)c6ccccc6)nn5)cc4)nn3)N2C1=O`, for which the Potency entry was “inactive”.

Consider `O=c1[nH]c(-c2ccc(C(F)(F)F)cc2)nc2c1CSCC2`, for which the Potency entry is “inactive”.

On to `Fc1ccc(Cl)cc1-c1nc(Nc2ccncc2)c2nccnc2n1`, for which the Potency result was “inactive”.
